Measurements published in PubChem BioAssay (NCATS).
Inconclusive results are not listed. Activity calls are given as the source filed them. Calls follow the shape of the dose curve; as a rule, active = well fitted curve in the direction sought with a large enough effect; inconclusive = small, poorly fitted or top-dose-only effect, or another doubt; inactive = no such curve, though single readings can be large; an effect the other way counts as inactive or inconclusive.

Tests used:
[1] = biological target: Glutathione peroxidase 1 (Homo sapiens) (UniProt P07203); assay: Primary qHTS Assay for Inhibitors of Recombinant Selenoprotein Glutathione Peroxidase 1 (GPX1) (AID 1845191); details: recombinant GPX1, GR-coupled NADPH fluorescence, 15 min; series mostly up to 27.7 µM; also: nearly all actives have a fitted effect of over 65% in size; as to activity, negative = inhibition: % is scaled to controls: 0 for no effect and ±100 for the full control effect
How it was run: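 GR-coupled readout: NADPH consumption tracked by fluorescence, ex 340/em 450 nm, at t=0 and after 15 min at RT. Final mix 10 nM GPX1, 1 mM GSH, 0.5 mM CHP, 0.5 mM NADPH, 100 nM GR, 0.01% BSA, following 30 min enzyme–compound preincubation.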

[2] = biological target: Phospholipid hydroperoxide glutathione peroxidase GPX4 (Homo sapiens) (UniProt P36969); assay: Primary qHTS Assay for Inhibitors of Recombinant Selenoprotein Glutathione Peroxidase 4 (GPX4) (AID 1845192); details: recombinant GPX4, GR-coupled NADPH fluorescence, 15 min; series mostly up to 27.8 µM; also: nearly all actives have a fitted effect of over 65% in size; as to activity change, negative = inhibition: % is scaled to controls: 0 for no effect and ±100 for the full control effect
How it was run: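 Steps: GPX4 plus compound, 30 min RT; add GR/GSH/NADPH master mix; start with cumene hydroperoxide; read 340/450 nm fluorescence at 0 and 15 min. Finals were 200 nM GPX4, 1 mM GSH, 0.5 mM CHP, 0.5 mM NADPH, 100 nM GR.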

[3] = biological target: Luciferin 4-monooxygenase (Photinus pyralis) (UniProt P08659); assay: Primary firefly luciferase (FLuc) qHTS assay for identification of artifact compounds. (AID 1845220); details: purified firefly luciferase, luminescence, 5 min; series mostly up to 54.1 µM; also: nearly all actives have a fitted effect of over 60% in size; also: potency is read from the fitted curve at half-maximal effect;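 as to activity change, negative = inhibition: plate controls were DMSO vehicle for no effect and no enzyme for full effect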
How it was run: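 D-luciferin and ATP (10 uM each, final) in Tris acetate buffer pH 7.6 were incubated with compounds for 15 min at room temperature. The reaction was started with 10 nM Photinus pyralis luciferase and luminescence read after 5 min. Percent inhibition was fitted to a 4-parameter Hill equation.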

[4] = Primary fluorescence-based thiol-reactive (MSTI) qHTS assay for identification of artifact compounds. (AID 1845221); details: MSTI thiol-reactivity probe, 1 h; series mostly up to 53.8 µM; also: nearly all actives have a fitted effect of over 65% in size; also: potency is read from the fitted curve at half-maximal effect;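 as to activity change, negative = thiol reactive: thiol-reactive compounds lower the probe fluorescence signal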
How it was run: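 Compounds were incubated 1 h at room temperature in the dark with the MSTI probe (4 uM) in PBS pH 7.4, 2% DMSO. Signals were normalized between Acetyl-MSTI and MSTI.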

[5] = system: Nanoluciferase (engineered Oplophorus gracilirostris luciferase); assay: Primary Nanoluciferase (NLuc) qHTS assay for identification of artifact compounds. (AID 1845222); details: NLuc-conditioned medium, Nano-Glo luminescence, 5 min; series mostly up to 54.1 µM;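 also: 0% = DMSO and -100% = no enzyme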
How it was run: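 Diluted conditioned medium from NLuc-expressing S16 cells treated with compounds for 15 min at room temperature, then Nano-Glo substrate added; luminescence read after 5 min. Percent inhibition versus no-enzyme and DMSO controls fitted to 4-parameter Hill equation.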

Sequence of Glutathione peroxidase 1 (Homo sapiens) (P07203 whole entry, looked up): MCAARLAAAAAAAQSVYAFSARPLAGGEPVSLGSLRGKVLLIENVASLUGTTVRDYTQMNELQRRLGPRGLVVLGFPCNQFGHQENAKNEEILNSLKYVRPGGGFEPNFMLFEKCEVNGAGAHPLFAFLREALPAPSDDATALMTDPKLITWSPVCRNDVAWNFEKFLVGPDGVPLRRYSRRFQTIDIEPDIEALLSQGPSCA
Sequence of Phospholipid hydroperoxide glutathione peroxidase GPX4 (Homo sapiens) (P36969 whole entry, looked up): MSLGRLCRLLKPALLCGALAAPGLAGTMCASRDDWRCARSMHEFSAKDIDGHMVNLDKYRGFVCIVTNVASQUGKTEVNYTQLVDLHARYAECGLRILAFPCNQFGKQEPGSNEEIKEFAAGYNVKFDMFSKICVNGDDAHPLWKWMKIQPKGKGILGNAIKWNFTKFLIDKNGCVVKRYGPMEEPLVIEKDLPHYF

CC(=O)OC1(C)CC(O)C2(O)C=COC(OC3OC(CO)C(O)C(O)C3O)C12 (stereo not given)
inactive: Potency [1] | Potency [2] | Potency [3] | Potency [4] | Potency [5]

CC1(C)CC[C@]2(C(=O)O)CC[C@]3(C)C(=CCC4[C@@]5(C)CC[C@H](O[C@@H]6O[C@H](C(=O)O)[C@@H](O)[C@H](O[C@@H]7O[C@H](CO)[C@H](O)[C@H](O)[C@H]7O)[C@H]6O[C@@H]6O[C@H](CO)[C@@H](O)[C@H](O)[C@H]6O)C(C)(C)C5CC[C@]43C)[C@@H]2C1 (stereo not given in full)
inactive: Potency [1] | Potency [2] | activity change, negative = inhibition [3] -14.9% [at 6.45 µM] | activity change, negative = thiol reactive [4] 227% [at 6.41 µM] | activity, negative = inhibition [5] -1.21% [at 6.45 µM]

C[C@]1(O)CC[C@@H]2C(C(=O)O)=CO[C@@H](O[C@@H]3O[C@H](COC(=O)/C=C/c4ccc(O)c(O)c4)[C@@H](O)[C@H](O)[C@H]3O)[C@@H]21
active: Potency [4] 3.27 µM
inactive: Potency [1] | Potency [2] | Potency [3] | Potency [5]

Cc1c(-c2ccc3c(c2)OCO3)oc2ccc(C(O)C(C)O)cc12 (stereo not given)
inactive: Potency [1] | Potency [2] | Potency [4] | Potency [5]
active: Potency [3] 1.17 µM

C=C1C(O)C(OC(=O)c2ccccc2)C2C(C)(C(=O)O)CCCC2(C)C1CC/C(C)=C\CO (stereo not given)
inactive: Potency [1] | Potency [2] | Potency [3] | Potency [4] | Potency [5]

C=C1C(=O)OC[C@H]2C(C(=O)O)=CC3CC(C)(C)C[C@@]132 (stereo not given in full)
active: Potency [4] 21.2 µM
inactive: Potency [1] | Potency [2] | Potency [3] | Potency [5]

CCC(C)C1NC(=O)C2C(C)CCN2C(=O)C(CC(O)CO)OC(=O)CCNC(=O)C(C)N(C)C(=O)C(C(C)C)N(C)C1=O (stereo not given)
inactive: Potency [1] | Potency [2] | Potency [3] | Potency [4] | Potency [5]

C=CC1(C)C=C2CC[C@H]3[C@@](C)(C(=O)O)CCC[C@]3(C)C2CC1 (stereo not given in full)
inactive: Potency [1] | Potency [2] | Potency [3] | Potency [4] | Potency [5]

CC(=O)OCC1OC(O[C@H]2CC[C@]34C[C@]35CC(O)[C@]3(C)[C@@H]([C@H](C)CC/C=C(\C)C(=O)O)C(O)C[C@@]3(C)C5CC[C@H]4C2(C)C)C(O)C(O)C1OC1OCC(O)C(O)C1O (stereo not given in full)
inactive: Potency [1] | Potency [2] | outcome [3] inactive [at 11.6 µM] | activity change, negative = thiol reactive [4] 154% [at 11.5 µM] | activity, negative = inhibition [5] -3.42% [at 11.6 µM]

CCC1(O)CC2c3cc(OC)c(OC)cc3CCN2CC1CC(C)C (stereo not given)
inactive: Potency [1] | Potency [2] | Potency [3] | Potency [4] | Potency [5]

C/C=C1/[C@H](O[C@@H]2O[C@H](CO)[C@@H](O)[C@H](O)[C@H]2O)OC=C2C(=O)O[C@@H]3C[C@@H](C(C)CO)[C@H](COC(=O)C[C@H]21)[C@H]3C (stereo not given in full)
inactive: Potency [1] | Potency [2] | Potency [3] | Potency [4] | Potency [5]

C=C(CCO)C(=O)OCC1OCC(OC(=O)C(=C)CCO[C@@H]2O[C@H](CO)[C@@H](O)[C@H](O)[C@H]2O)C(O)C1O (stereo not given in full)
inactive: Potency [1] | Potency [2] | Potency [3] | Potency [4] | Potency [5]

CC1=CC(=O)C2C(C)(C)CCC[C@]2(C)[C@H]1CC[C@H](C)CC(=O)O (stereo not given in full)
inactive: Potency [1] | Potency [2] | Potency [3] | Potency [4] | Potency [5]

C=C(C)[C@@H]1CC[C@]2(C)CC[C@]3(C)C(CCC4[C@@]5(C)CC[C@H](O)C(C)(C)C5CC[C@]43C)C12 (stereo not given in full)
inactive: Potency [1] | Potency [2] | Potency [3] | Potency [4] | Potency [5]

C=C1C(=O)O[C@@H]2C[C@]3(C)[C@@H](CCC(C)=O)[C@@H]3C[C@H]12
inactive: Potency [1] | Potency [2] | Potency [3] | Potency [4] | Potency [5]

CC(=O)O[C@@H](C[C@@H]1C=C(C)C(=O)O1)[C@H](C)[C@H]1CCC2[C@@]3(C)CC[C@H](O[C@@H]4O[C@H](CO)[C@@H](O)[C@H](O)[C@H]4O[C@@H]4O[C@@H](C)[C@H](O)[C@@H](O)[C@H]4O)C(C)(C)C3CC[C@@]2(C)[C@@]12COC(=O)C2 (stereo not given in full)
inactive: Potency [1] | Potency [2] | activity change, negative = inhibition [3] -7.53% [at 11.6 µM] | activity change, negative = thiol reactive [4] 32.4% [at 11.5 µM] | activity, negative = inhibition [5] -4.12% [at 11.6 µM]

C=CC(C)(CC/C=C(\C)C(=O)OC[C@H]1O[C@@H](OC(C)(C=C)CC/C=C(\C)C(=O)O[C@H]2[C@H](O)[C@@H](O)[C@H](OC(C)(C=C)CC/C=C(\C)C(=O)O)O[C@@H]2CO)[C@H](O)[C@@H](O)[C@@H]1O)O[C@@H]1O[C@H](CO)[C@@H](O)[C@H](O)[C@H]1O (stereo not given in full)
inactive: Potency [1] | Potency [2] | outcome [3] inactive [at 11.6 µM] | activity change, negative = thiol reactive [4] 79.7% [at 11.5 µM] | activity, negative = inhibition [5] 3.18% [at 11.6 µM]
